This assay can be described thus: LOX IMVI melanoma resazurin viability loss, dose response, HRAS target identification, cell-based, Alamar Blue fluorescence, 8/24/48 h, dry powder (AID 720606).

Records with an inconclusive call do not appear. Calls of active or inactive are those of the source.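 Rule for the calls: active = all three timepoint tests show falling viability with half-maximal potency at or below twice the top dose; inconclusive = timepoint tests disagree on the call; inactive = all timepoint tests inactive.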

Turning to `Cc1onc(C(=O)N2CCN(C(c3ccncc3)c3ccncc3)CC2)c1[N+](=O)[O-]`, the molecule was called inactive.

`CCC(=O)N(c1ccc(OC)c(Cl)c1)C(C(=O)NCCc1ccccc1)c1cccs1` (configuration not stated): the molecule was classed as inactive.
